TDP43 rescue = inhibitors of TDP-43 toxicity in yeast; TDP-43 expressing yeast growth rescue, BacTiter-Glo, 24 h; Potency, µM (series often up to 46.1 µM), without a hit: at the highest dose growth rescue (activation), actives largely listed as activators; 410,000 compounds, 1.8% hits; AID 652104; further: % of control where 0% means no effect; nearly all actives have a fitted effect of over 50% in size
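Cell-based yeast growth screen: TDP-43 expression induced in galactose, inoculum OD600=0.02 after raffinose pregrowth to mid-log. Read-out BacTiter-Glo luminescence at 24 hr, 30 deg C; inhibition of toxicity seen as signal increase.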
Abeta rescue = restores growth of yeast expressing A-beta42 peptide; yeast expressing A-beta42, growth rescue, OD600, 48 h; response scale: 0% DMSO, 100% iron-clioquinol control; Potency, µM (series often up to 46.1 µM), most hits filed as activators; 410,000 compounds, 0.063% hits; AID 1347071; further: nearly all actives have a fitted effect of over 55% in size
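Growth rescue measured by 600 nm absorbance after 48 h yeast culture at 30 C with compound. Values normalized between DMSO and an equimolar ferric chloride plus clioquinol control.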
FUS suppressor = rescues growth of FUS-expressing yeast. Potency, µM (series often up to 76.6 µM), hits mostly activators. AID 1347120. 390,000 compounds, 0.24% hits. S. cerevisiae FUS-expressing, growth rescue, OD600, 24 h;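 further: plate controls were DMSO vehicle for no effect and reference control for full effect; nearly all actives have a fitted effect of over 55% in size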
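Read-out: OD at 600 nm after 24hr at 30C, reporting rescue of FUS-induced yeast toxicity. Cells at OD 0.005 in galactose (2%) minimal medium; compounds tested in a dilution series; CP55940 titration from 92uM final as control.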
aSyn rescue = inhibitors of alpha-synuclein toxicity in yeast. AID 652106. 370,000 compounds, 0.14% hits. Potency, µM (series often up to 46.1 µM), without a hit: top-dose growth rescue (activation), hits mostly activators. Yeast expressing alpha-synuclein, growth rescue, BacTiter-Glo, 24 h; further: % of control where 0% means no effect; nearly all actives have a fitted effect of over 65% in size
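Readout is rescue of growth in alpha-synuclein-expressing yeast, so inhibitors of toxicity appear as activators. Growth after 24 hr at 30 deg C in galactose medium is quantified by luminescence.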
Numbers without * were called inactive; i = inactive; u = inconclusive; x = not tested or not shown; ! = repeats disagree; [ ] = another dose, or the depositor's remark. In the library only some 2.1% were active in any assay of this set; here they are far more common. The call rests on the fitted dose curve; in most records, active means well fitted curve in the direction sought with a large enough effect; inconclusive means small, poorly fitted or top-dose-only effect, or another doubt; inactive means no such curve, though single readings can be large; an effect the other way counts as inactive or inconclusive. Potency means the concentration at half of the fitted maximal effect.

SMILES	TDP43 rescue	Abeta rescue	FUS suppressor	aSyn rescue
Cc1ccc(S(=O)(=O)Nc2ccc3c(c2)C(=O)N([C@H](C)CO)C[C@H](C)[C@@H](CN(C)C(=O)NC2CCCCC2)OCCCC[C@@H](C)O3)cc1	24%	i	16µM*	0%
Cn1c(SCCc2ccccc2)nnc1-c1ccco1	x	x	i	x
O=C(NCCC1=CCCCC1)NC12CC3CC(CC(C3)C1)C2	16µM*	i	i	-12%
CC(=O)Nc1cc(C(=O)NCc2ccccc2Cl)ccc1Sc1ccc(F)cc1	22µM*	i	i	x
O=C(Nc1ccc2c(c1)C(=O)N(c1ccccc1)C2=O)C1CCCO1 (stereo unspecified)	13µM*	i	i	-8%
CC(=O)c1cccc(NC(=O)c2nc(-c3ccc(C)cc3)n3c2CCCCC3)c1	20µM*	i	u	2%
Cc1cc(Br)c2c(c1)[C@](O)(c1cn(C)c3ccccc13)C(=O)N2C	22µM*	u	i	0%
CCCCn1nnnc1C(c1ccccc1)N1CCN(c2ccccc2)CC1 (stereo unspecified)	5%	i	i	22%
COc1ccc(C(=O)N2CCC(n3nnc4cc(F)ccc43)CC2)cc1OC	0%	i	i	4%
Cc1cc(C)c(NC(=O)c2sc3nc4c(cc3c2N)C(=O)CC(C)(C)C4)c(C)c1	20µM*	i	u	-2%
O=C(COC(=O)CNC(=O)C1CCCCC1)NC1CC1	x	x	x	-1%
COc1ccc2nc(-c3ccccc3)cc(C(=O)OCC(=O)N3CC(C)OC(C)C3)c2c1 (stereo unspecified)	22µM*	i	u	3%
CCOc1ccc(S(=O)(=O)NCC(c2cccs2)S(=O)(=O)c2ccc(C)cc2)cc1 (stereo unspecified)	2.8µM*	i	i	x
CCOc1ccc(NC(=O)CN(C)Cc2cc(=O)n3c(-c4ccccc4)csc3n2)cc1OCC	0%	i	18µM*	-3%
COc1cccc(OC)c1NC(=O)OCCN1CCCC12CCC(c1ccccc1)CC2 (stereo unspecified)	x	x	i	x
CCOC(=O)C1CCN(C(=S)Nc2ccccc2)CC1	-11%	i	i	-2%
Cc1nc(N2CCN(c3ccccc3O)CC2)c2c(-c3ccccc3)csc2n1	u	i	i	7%
CC(C)(C)c1ccc(C(=O)Nc2cccnc2)cc1	14µM*	i	i	-4%
CC(C)CCNC(=O)C(=O)Nc1c2c(nn1-c1ccc(Cl)cc1)CSC2	19%	i	i	x
Cc1cccc(-c2noc(CNC(=O)c3ccc(C)cc3C)n2)c1	2%	i	i	x
CCc1ccccc1N1CC(c2nc3ccccc3n2CCOc2ccc(Cl)c(C)c2)CC1=O (stereo unspecified)	-11%	i	25µM*	x
Cc1ccccc1NC(=O)c1ccc(-c2ccc(Cl)cc2Cl)o1	20µM*	u	i	1%
CCC(=O)Nc1nc2ccccc2n1CCN1CCOCC1	-1%	i	i	3%
Cc1c(Cl)cccc1NC(=S)N=Nc1c(O)n(CN2CCOCC2)c2ccccc12	15%	22µM*	i	1%
CC1CCC(NC(=O)CCc2cn(Cc3ccc(F)cc3)c3ccccc23)CC1 (stereo unspecified)	13%	i	i	x
SMILES	TDP43 rescue	Abeta rescue	FUS suppressor	aSyn rescue
CC(=O)N1CC2(CC(c3ccccc3C(F)(F)F)=NO2)CN1c1ccc(Cl)cc1 (stereo unspecified)	21%	i	u	13µM*
CCOC(=O)C1CCN(C(=O)C(C)(C)NC(=O)Nc2ccc3c(c2)CCC3)CC1	x	x	i	x
O=C(/C=C/c1c(F)cccc1Cl)c1ccc(O)cc1	7.9µM*	u	i	u
COc1ccccc1CC1(C)C(=O)Nc2c(Cl)cccc21 (stereo unspecified)	u	i	i	u
CC(C)c1ccc(/C=C2\C=Cc3ccccc32)cc1	x	x	x	-1%
COc1ccccc1/C=C/c1cncc(/C=C/c2ccccc2OC)c1	x	x	x	29%
CC(c1ccccc1)n1cc2c(c1-c1ccccc1Br)c(=O)n(C)c(=O)n2C (stereo unspecified)	14µM*	i	u	x
COc1ccccc1Cc1c(-c2ccc(Cl)cc2)nc2c(C)cc(Br)cn12	25µM*	i	u	-10%
CN(C)c1ccc(/C=C/c2cc[n+](C)c3ccc4ccccc4c23)cc1	x	x	x	-71%
CCn1c(COc2cccc(C)c2)nnc1SCC(=O)Nc1cccc(C(=O)OC)c1	20µM*	i	i	6%
CS(=O)(=O)Nc1ccc(-c2nc3ccccc3s2)cc1	29%	i	i	x
O=C(Cn1cnc([N+](=O)[O-])c1)c1ccc(Cl)cc1	16µM*	i	i	0%
Cn1ncc(Cl)c1C(=O)N1CCN(c2cccc(Cl)c2)CC1	14µM*	i	i	18%
COc1cccc(N2CCN(C(=O)COc3cc(=O)n(C)c4ccccc34)CC2)c1	x	x	i	x
COc1ccccc1CNC(=O)c1ccc2nc(N3CCOCC3)sc2c1	22µM*	i	i	0%
COc1ccc(CN2C(=O)C(NC(=O)c3ccccc3C)(C(F)(F)F)N=C2c2ccccc2)cc1 (stereo unspecified)	29%	i	u	x
Cc1ccc(Nc2ncnc3onc(C)c23)cc1Cl	35µM*	i	i	x
COc1cccc(/C=N/NC(=O)C(=O)Nc2ccccc2OC(F)(F)C(F)F)c1O	-2%	i	i	22µM*
